Experimental data reported in PubChem BioAssay (EPA / NIEHS).
“And” between values parts separate entries of the source, which are not always exact repeats. Equal entries are not always repeated. Where a structure was tested more than once in an assay, its records may differ in their call. The source made the active and inactive calls. How the source made its calls: active means hit-call score of the fitted dose curve at least 0.9, where 1 is the maximum; inactive means score below 0.9.

Key:
[1] = read-out: Epidermal growth factor receptor (EGFR), EGFR (gene 1956); test: BSK_BE3C_EGFR: BioMAP Diversity Plus: BE3C Assay for Epidermal growth factor receptor (EGFR) Biomarker Activity (AID 2284281); conditions: primary human bronchial epithelial cells
How it was run: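 ELISA read-out of EGFR levels on human bronchial epithelial primary cells collected 24 h post-dosing. DMSO served as negative control and baseline for gain-of-signal fitting.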

KRT18 (gene 3875) = test: BSK_BE3C_Keratin818: BioMAP Diversity Plus: BE3C Assay for Keratin 818 Biomarker Activity (AID 2284282); conditions: primary human bronchial epithelial cells
How it was run: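 In this multiplexed primary-cell system, bronchial epithelial cells were dosed and harvested at 24 h. Keratin 8/18 was determined by ELISA and analysed for increases over DMSO controls.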

[2] = read-out: Matrix Metallopeptidase 9 (MMP9), MMP9 (gene 4318); test: BSK_BE3C_MMP9: BioMAP Diversity Plus: BE3C Assay for Matrix Metallopeptidase 9 (MMP9) Biomarker Activity (AID 2284283); conditions: primary human bronchial epithelial cells
How it was run: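 ELISA read-out of MMP-9 after 24 h compound exposure of human lung bronchial epithelial primary cells (BE3C). Fit in gain direction vs DMSO negative control; total protein by SRB in parallel cultures flagged overt cytotoxicity.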

[3] = read-out: Plasminogen activator inhibitor-1 (PAI1), SERPINE1 (gene 5054); test: BSK_CASM3C_PAI1: BioMAP Diversity Plus: CASM3C Assay for Plasminogen activator inhibitor-1 (PAI1) Biomarker Activity (AID 2284284); conditions: primary human coronary artery smooth muscle cells;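 further: PAI-1 protein level measured by ELISA 24 h after dosing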
[4] = read-out: Monocyte Chemoattractant Protein-1 (MCP1), CCL2 (gene 6347); test: BSK_hDFCGF_MCP1: BioMAP Diversity Plus: hDFCGF Assay for Monocyte Chemoattractant Protein-1 (MCP1) Biomarker Activity (AID 2284285); conditions: primary human foreskin fibroblasts
How it was run: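 MCP-1 ELISA readout was taken 24 hours after dosing primary human dermal fibroblasts in the hDFCGF system, with DMSO as baseline. Parallel sulforhodamine B staining of total protein tracked overt cytotoxicity.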

[5] = read-out: Vascular cell adhesion molecule 1 (VCAM1), VCAM1 (gene 7412); test: BSK_IMphg_VCAM1: BioMAP Diversity Plus: IMphg Assay for Vascular cell adhesion molecule 1 (VCAM1) Biomarker Activity (AID 2284286); conditions: primary human endothelial cells with macrophages
How it was run: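 ELISA read-out of VCAM-1 on venular endothelial cell/macrophage co-cultures at 24 h post-treatment, with DMSO as baseline and positive-direction fitting. Parallel sulforhodamine B total-protein staining (560 nm) served as the overt cytotoxicity measure.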

[6] = read-out: Intercellular Adhesion Molecule 1 (ICAM1), ICAM1 (gene 3383); test: BSK_hDFCGF_ICAM1: BioMAP Diversity Plus: hDFCGF Assay for Intercellular Adhesion Molecule 1 (ICAM1) Biomarker Activity (AID 2284287); conditions: primary human foreskin fibroblasts
How it was run: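 ICAM-1 ELISA readout 24 h after dosing, DMSO as baseline, in human dermal foreskin fibroblast cultures. Cytotoxicity checked in parallel wells by SRB staining (0.1% SRB, 10% TCA fixation, 560 nm).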

[7] = read-out: TIMP metallopeptidase inhibitor 2 (TIMP2), TIMP2 (gene 7077); test: BSK_hDFCGF_TIMP2: BioMAP Diversity Plus: hDFCGF Assay for TIMP metallopeptidase inhibitor 2 (TIMP2) Biomarker Activity (AID 2284289); conditions: primary human foreskin fibroblasts
How it was run: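 Primary human foreskin fibroblasts in the hDFCGF system, dosed for 24 h; TIMP-2 level measured by ELISA, fitted in the positive direction against DMSO; cytotoxicity checked in parallel by sulforhodamine B total protein staining.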

[8] = read-out: Interleukin-1 alpha (IL1a), IL1A (gene 3552); test: BSK_IMphg_IL1a: BioMAP Diversity Plus: IMphg Assay for Interleukin-1 alpha (IL1a) Biomarker Activity (AID 2284290); conditions: primary human endothelial cells with macrophages
How it was run: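 IL-1α is quantified by ELISA at 24 h in the endothelial/macrophage IMphg co-culture, with gain of signal fitted relative to DMSO. Parallel SRB total-protein staining flags overt toxicity.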

CD40, CD40 (gene 958) = test: BSK_IMphg_CD40: BioMAP Diversity Plus: IMphg Assay for CD40 Biomarker Activity (AID 2284288); conditions: primary human endothelial cells with macrophages
How it was run: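 ELISA read-out of cell-surface CD40 at 24 h in human venular endothelial cell/macrophage co-cultures. Activity fitted in the positive direction against DMSO; parallel SRB staining (560 nm) gauges overt cytotoxicity.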

Row | SMILES | outcome [1] | outcome (KRT18 (gene 3875)) | outcome [2] | outcome [3] | outcome [4] | outcome [5] | outcome [6] | outcome [7] | outcome [8] | outcome (CD40, CD40 (gene 958)) | AC50 [4] | AC50 [7] | AC50 [8] | AC50 [5]
1 | FC(F)(F)C(F)(F)C(F)(F)C(F)(F)C(F)(F)C(F)(F)C(F)(F)Br | inactive | inactive | inactive | inactive | inactive | inactive | inactive | inactive | inactive |  |  |  |  | 
2 | FC(F)(F)C(F)(F)C(F)(F)CI | inactive | inactive | inactive | inactive | inactive | inactive | inactive | inactive | inactive |  |  |  |  | 
3 | O=C(O)C(F)(OC(F)(F)C(F)(OC(F)(F)C(F)(OC(F)(F)C(F)(F)C(F)(F)F)C(F)(F)F)C(F)(F)F)C(F)(F)F (stereo unspecified) | inactive | inactive | inactive | inactive | inactive | inactive |  | inactive | inactive | inactive |  |  |  | 
4 | C=CC(=O)OCC(F)(F)C(F)(F)C(F)(F)C(F)(F)C(F)(F)C(F)(F)C(F)(F)F | inactive | inactive | inactive | inactive | inactive | inactive |  | inactive | inactive |  |  |  |  | 
5 | O=C(O)C(F)(OC(F)(F)C(F)(OC(F)(F)C(F)(F)C(F)(F)F)C(F)(F)F)C(F)(F)F (stereo unspecified) | inactive | inactive | inactive | inactive | inactive | inactive |  | inactive | inactive |  |  |  |  | 
6 | COC(=O)CCC(F)(F)C(F)(F)C(F)(F)C(F)(F)F | inactive | inactive | inactive | inactive | inactive | inactive |  | inactive | inactive | inactive |  |  |  | 
7 | Cc1ccc(S(=O)(=O)OCC(F)(F)C(F)(F)C(F)(F)C(F)(F)C(F)(F)C(F)F)cc1 | inactive | inactive | inactive | inactive |  | inactive |  | inactive | inactive |  | 6.75 µM (active) and 3.49 µM (active) |  |  | 
8 | CCCCCCOC(=O)c1ccccc1O | inactive | inactive | inactive | inactive |  |  |  |  |  |  | 18.2 µM (active) and 22.9 µM (active) | 31.2 µM (active) and 20.2 µM (active) |  | 
9 | O=S(=O)(OCC(F)F)C(F)(F)F | inactive | inactive | inactive | inactive | inactive | inactive |  | inactive | inactive | inactive |  |  |  | 
10 | C=CC(F)(F)C(F)(F)C(F)(F)C(F)(F)C(F)(F)C(F)(F)C(F)(F)C(F)(F)F | inactive | inactive | inactive | inactive | inactive | inactive |  | inactive | inactive |  |  |  |  | 
11 | O=C(O)C(F)(F)C(F)(F)C(F)(F)C(F)(F)F | inactive | inactive | inactive | inactive | inactive | inactive |  | inactive | inactive | inactive |  |  |  | 
12 | OCC(F)(F)C(F)(F)C(F)(F)C(F)F | inactive | inactive | inactive | inactive | inactive | inactive |  | inactive | inactive |  |  |  |  | 
13 | C=C(C)C(=O)OCC(F)(F)C(F)(F)C(F)(F)F | inactive | inactive | inactive | inactive | inactive | inactive |  | inactive | inactive |  |  |  |  | 
14 | FC(F)(Br)C(F)(F)C(F)(F)C(F)(F)C(F)(F)C(F)(F)Br | inactive | inactive | inactive | inactive | inactive | inactive |  | inactive | inactive |  |  |  |  | 
15 | C=C(C)C(=O)OCCC(F)(F)C(F)(F)C(F)(F)C(F)(F)C(F)(C(F)(F)F)C(F)(F)F | inactive | inactive | inactive | inactive | inactive | inactive |  | inactive | inactive | inactive |  |  |  | 
16 | CC(C)(C)C(=O)CC(=O)C(F)(F)C(F)(F)C(F)(F)F | inactive | inactive | inactive | inactive | inactive | inactive |  | inactive | inactive | inactive |  |  |  | 
17 | OCC(F)(F)C(F)(F)C(F)(F)C(F)(F)C(F)(F)C(F)F | inactive | inactive | inactive | inactive | inactive | inactive |  | inactive | inactive |  |  |  | 23.4 µM (active) | 
18 | OCC(F)(F)C(F)(F)C(F)(F)F | inactive | inactive | inactive | inactive | inactive | inactive |  | inactive | inactive | inactive |  |  |  | 
19 | FC(F)(F)C(F)(F)C(F)(F)C(F)(F)C(F)(F)C(F)(F)CC1CO1 (stereo unspecified) | inactive | inactive | inactive | inactive | inactive | inactive |  | inactive | inactive | inactive |  |  |  | 
20 | O=C(O)C(F)(F)C(F)(F)C(F)(F)C(F)(F)C(F)(F)C(F)(F)C(F)(F)C(F)(F)C(F)(F)C(F)(F)C(F)(F)C(F)(F)F | inactive | inactive | inactive | inactive | inactive |  |  | inactive | inactive |  |  |  |  | 15.2 µM (active) and 19.4 µM (active)
21 | O=C(O)C(F)(F)C(F)(F)C(F)F | inactive | inactive | inactive | inactive | inactive | inactive |  | inactive | inactive |  |  |  |  | 
22 | FC(F)(F)C(F)(F)CNCC(F)(F)C(F)(F)F | inactive | inactive | inactive | inactive | inactive | inactive |  | inactive | inactive |  |  |  |  | 
23 | FC(F)(F)C(F)(F)C(F)(F)N(C(F)(F)C(F)(F)C(F)(F)F)C(F)(F)C(F)(F)C(F)(F)F | inactive | inactive | inactive | inactive | inactive | inactive |  | inactive | inactive |  |  |  |  | 
24 | OCCCC(F)(F)C(F)(F)C(F)(F)F | inactive | inactive | inactive | inactive | inactive | inactive |  | inactive | inactive |  |  |  |  | 
25 | O=C(O)C(F)(F)C(F)(F)F | inactive | inactive | inactive | inactive | inactive | inactive |  | inactive | inactive |  |  |  |  | 
26 | FC(F)(F)C(F)(F)C(F)(F)C(F)(F)C(F)(F)C(F)(F)C(F)(F)C(F)(F)F | inactive | inactive | inactive | inactive | inactive | inactive |  | inactive | inactive |  |  |  |  | 
27 | C=C(C)C(=O)OCC(F)(F)C(F)(F)C(F)(F)C(F)(F)C(F)(F)C(F)(F)C(F)(F)F | inactive | inactive | inactive | inactive | inactive | inactive |  | inactive | inactive |  |  |  |  | 
28 | O=P(O)(O)OCCC(F)(F)C(F)(F)C(F)(F)C(F)(F)C(F)(F)C(F)(F)F | inactive | inactive | inactive | inactive | inactive | inactive |  | inactive | inactive |  |  |  |  | 
29 | C=CC(F)(F)C(F)(F)C(F)(F)C(F)(F)C(F)(F)C(F)(F)C(F)(F)C(F)(F)C=C | inactive | inactive | inactive | inactive | inactive | inactive |  | inactive | inactive |  |  |  |  | 
